According to PubChem BioAssay AID602376 (Johns Hopkins Ion Channel Center, 2012):
Potency and affinity values are given separately. Inconclusive results are not listed. Activity calls are given as the source filed them.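 How the source made its calls: active means raises choline transporter activity at one or more tested doses and gives a fitted dose-response curve; inconclusive means no clear call, values can overlap the other calls; inactive means no choline transporter activation at any dose, or no curve.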

molecular target: High affinity choline transporter 1 (Homo sapiens) (UniProt Q9GZV3); assay: CHT activators, dose response, cell-based, 10-point CRC, membrane potential dye (AID 602376); settings: HEK293-CHT, choline-induced membrane potential dye, cells express CHT LV-AA mutant; series mostly up to 67 µM; percent activation: at the top concentration
Sequence (Q9GZV3 whole entry, looked up): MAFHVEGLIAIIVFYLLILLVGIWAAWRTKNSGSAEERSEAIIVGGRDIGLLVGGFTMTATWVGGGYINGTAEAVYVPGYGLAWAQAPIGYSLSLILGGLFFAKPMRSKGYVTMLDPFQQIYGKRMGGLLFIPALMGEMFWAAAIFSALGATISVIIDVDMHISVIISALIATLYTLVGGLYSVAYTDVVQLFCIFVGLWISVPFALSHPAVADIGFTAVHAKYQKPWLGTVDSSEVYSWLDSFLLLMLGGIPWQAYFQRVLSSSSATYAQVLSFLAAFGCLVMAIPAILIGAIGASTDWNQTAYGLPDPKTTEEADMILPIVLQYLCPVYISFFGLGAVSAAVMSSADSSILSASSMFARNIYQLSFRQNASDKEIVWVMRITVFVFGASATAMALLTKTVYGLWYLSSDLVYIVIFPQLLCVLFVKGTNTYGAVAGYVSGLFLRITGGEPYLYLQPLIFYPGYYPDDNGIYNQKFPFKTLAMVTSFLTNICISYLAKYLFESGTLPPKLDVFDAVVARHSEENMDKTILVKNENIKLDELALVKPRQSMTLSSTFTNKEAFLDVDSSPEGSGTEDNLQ

Percent activation, inactive:
O=C1CCC(C(=O)N(Cc2cccs2)C2(C(=O)NC3CCCCC3)CCCCC2)N1 (centres undefined) 73.7%
N=c1c2c(n(Cc3ccc(Cl)c(Cl)c3)c3c1CCC3)CCCC2 70.6%
COc1ccc(C(=O)c2coc3ccc(O)c(CN4CCOCC4)c23)cc1 48.5%
O=C(NCC(c1ccco1)N1CCCC1)c1ccccc1Sc1ccc(C(F)(F)F)cc1[N+](=O)[O-] (centres undefined) 51.3%
CCCC(c1nnnn1Cc1ccco1)N1CCN(c2cc(Cl)ccc2C)CC1 (centres undefined) 66%
Cc1nc(N(C)Cc2ccccc2)c2c(C)c(C)sc2n1 16.8%
COc1cccc(-c2cn(C[C@H]3CC[C@@H]([C@@H]4CC[C@H](Cn5cc(-c6cccc(OC)c6)nn5)O4)O3)nn2)c1 67.4%
CCOC(=O)c1c(NC(=O)CSc2nc3ccccc3o2)sc(C(C)=O)c1C 86.3%
Nc1sc(-c2ccccc2)n[n+]1Cc1cccc2cccnc12 135%
COc1ccc(-c2c3c(=O)n(C)c(=O)n(C)c3cn2C2CCCCC2)cc1 45.3%
CCC(C)Nc1nc(CN2CCOCC2)nc2sc3c(c12)CCC3 (centres undefined) -28.5%
COC(=O)c1ccccc1NC(=O)CN1CCN(C23CC4CC(CC(C4)C2)C3)CC1 74.9%
CCCCn1c(N)c(N(CCC(C)C)C(=O)c2ccc(COc3ccccc3)o2)c(=O)[nH]c1=O 58.5%
COc1ccccc1C1CC(c2ccc(Cl)cc2)Nc2ncnn21 (centres undefined) 65.7%
CCCCC(c1nnnn1C1CCCC1)N1CCN(C2CCCC2)CC1 (centres undefined) 51.1%
Cc1ccc(S(=O)(=O)c2nc(-c3ccco3)oc2SC(C)C)cc1 67.7%
Cc1ccc(-c2c(C(=O)N(C)Cc3ccccc3)oc(=O)c3ccccc23)cc1 79.7%
CCc1cccc(C)c1NC(=O)CN(C)Cc1ccc(Br)cc1 58.6%
Cc1cccc(Oc2nc(CN3CCOCC3)nc3sc4c(c23)CCCC4)c1 72.8%
O=C1CCN(Cc2ccccc2)CCN1[C@H](COc1ccccc1)Cc1ccccc1 68.6%
COc1ccc(C(C)=O)cc1CSc1nc2ccccc2c(=O)n1-c1ccccc1C 82.6%
O=C(c1ccco1)N(CCC(c1ccccc1)c1ccco1)Cc1ccccc1 (centres undefined) 61.2%
CC(C)C1Oc2ccccc2N(CC(=O)NC2CCCCC2)C1=O (centres undefined) 54.6%
COc1ccc(NC(=O)C(c2ccccc2)N2CCN(c3ccccn3)CC2)cc1Cl (centres undefined) 49.1%
O=C1N(Cc2cccc(Cl)c2)C[C@@H]2C[C@@H](c3ccsc3)N3CCC[C@@]123 83.3%
CCCC(=O)N1c2ccccc2C(=C2SC(C(=O)OC)=C(C(=O)OC)S2)C(=S)C1(C)C 43.5%
Cc1ccccc1SCC(=O)Nc1cc(C(F)(F)F)ccc1N1CCOCC1 68.4%
COc1cccc(C(c2nnnn2CCc2ccccc2)N2CCN(c3ccccc3)CC2)c1OC (centres undefined) 66.3%
FC(F)(F)COc1nc(OCC(F)(F)F)nc(N2CCN(c3ccccc3)CC2)n1 69.1%
CCOC(=O)C1(Cc2ccccc2C(F)(F)F)CCN(Cc2ccon2)CC1 63.5%
CCOC(=O)c1c[nH]c2nc(C)ccc2c1=O 14.8%
CC(Sc1nnc(-c2ccc(Cl)cc2Cl)n1Cc1ccccc1)C(=O)Nc1nccs1 (centres undefined) 59.2%
CN1CCN(CCCn2cnc3c(=O)oc4ccccc4c32)CC1 13.7%
CCOC(=O)C1(CC2CC2)CCN(Cc2cn[nH]c2-c2cccc(F)c2)CC1 84.1%
CCOC(=O)C1(CCc2ccccc2)CCN(Cc2cc(OC)c(OC)cc2OC)CC1 86.5%
C/C(=N\NC(=O)c1nnn(-c2nonc2N)c1CN1CCC(C)CC1)c1cccc(Br)c1 50.8%
CCN1C(N(C)CCc2cccs2)=N[C@@H](c2ccccc2)C(C(=O)OC)=C1C 89.2%
Cc1cccc2cc3c(N)c(C(=O)N4CCc5ccccc54)sc3nc12 133%
Cc1ccc(-n2c(SCCN)nnc2-c2cccc(C)c2)cc1 20.4%
